Source: ChEMBL document CHEMBL3988442, “University of Dundee, Small-Polar-MMV Screening Library” (2021)

Target: AMP-activated protein kinase, AMPK (Homo sapiens) (UniProt P54646+O43741+P54619+Q9UGJ0+Q9Y478+Q13131+Q9UGI9)
Assay: AMP-dependent Kinase enzyme assay. An in vitro enzyme assay that detects ADP turnover that is directly proportional to AMPK activity. This uses naive AMPK that is activated during the assay with MK-8722
Assay type: functional
Design: scale not given: direction of the effect not stated beside the values
Details: 30 µM

Row | Structure (SMILES) | Percent Effect [%]
1 | CCOc1ccccc1-n1c(C2CC2)n[nH]c1=O | 2.2
2 | C[S+]([O-])CCNC(=O)N1CCN(c2cc(F)ccc2F)CC1 (stereo not given) | 2.94
3 | CCC[C@H]1CN(c2cncc(C(=O)N(C)C)n2)C[C@@H]1N(C)C | 9.69
4 | CSc1ccc(OCCN2CCNC(=O)C2C)cc1 (stereo not given) | 6.4
5 | Cc1ncoc1C(=O)N1CCCC(c2ccc3c(N)nn(C)c3n2)C1 (stereo not given) | 11.4
6 | COc1cccc(S(=O)(=O)N2CCCCC2CCN2CCCC2=O)c1 (stereo not given) | 5.93
7 | CC(C)c1ccc(CN2CCCC3(CC2)CN(C)C(=O)O3)cc1 (stereo not given) | 9.6
8 | Cc1noc(C)c1CN(C)C(=O)c1nc(N2CCCC2)ncc1Cl | 3.43
9 | CCCC(=O)Nc1cccc([C@H]2C[C@@H](NC(C)=O)CCO2)c1 | 13.7
10 | Cc1nnc(-c2cccc(C#N)c2)n1C1CCN(C(C)C)C1=O (stereo not given) | 7.44
11 | CCSCCn1cc(-c2ncc[nH]2)nn1 | -2.81
12 | Cc1ccc(CN(CCN(C)C)Cc2c(C)nc3sccn23)o1 | 14.3
13 | CCN(CCNS(=O)(=O)C1CCOCC1)C(=O)OC(C)(C)C | 1.64
14 | Cc1cccc(C)c1NC(=O)NCC1CCCN(C2CCOCC2)C1 (stereo not given) | 5.67
15 | Cc1cc(=O)n2nc(Oc3cc(Cl)cc(Cl)c3)sc2n1 | -4.19
16 | Cc1cc(C(=O)NC(C)Cc2ccccc2Cl)n(C)n1 (stereo not given) | 7.6
17 | Cc1ccc(CNS(=O)(=O)CCCC#N)cc1F | 7.39
18 | CCNC(=O)[C@@H]1C[C@@H](N)CN1C(=O)c1[nH]c2ccccc2c1CC | 13.5
19 | CC(C)CNC(=O)c1[nH]nc(C2CC2)c1Br | -2.23
20 | COc1ccccc1C(NC(=O)CN(C)C(C)C)c1noc(C)n1 (stereo not given) | -4.19
21 | c1cc(NCc2ccsc2)cc(-c2nnc[nH]2)c1 | 14.3
22 | CS(=O)(=O)CCCNc1cccc(COC2CCCCC2)c1 | -2.55
23 | CN(Cc1cccc(-n2cccn2)c1)Cc1c[nH]cn1 | -6.63
24 | CN(C)c1ccc(C(=O)Nc2ccn(CCc3ccncc3)n2)cn1 | 14.4
25 | Cc1cccnc1NC(=O)c1ccc(F)c(S(=O)(=O)NC2CC2)c1 | -4.18
26 | CC(C)(C)CC(NC(=O)N1CCC(C(N)=O)CC1)C(F)(F)F (stereo not given) | -1.73
27 | NC(=O)NC1CCN(Cc2ccc(Br)c(F)c2)CC1 | 4.07
28 | COCc1ccccc1C(=O)OCc1noc(C)n1 | 6.88

Row | Structure (SMILES) | Percent Effect [%]
29 | Cc1ccc(CNCc2nccn2C)c(OC(C)(C)C)c1 | -4.8
30 | Cn1ccc(N2CCCC(NC(=O)c3ccc(Cl)o3)C2=O)n1 (stereo not given) | 3.82
31 | CCC(NC(=O)C(C)(C)C)c1ccccc1C (stereo not given) | 5.82
32 | CC(C)c1nnc2n1CCN(Cc1cccc3c1OCCO3)C2 | 12.9
33 | C1=C(CNC2CCc3ncnn3C2)COc2ccccc21 (stereo not given) | 10.9
34 | COc1ccc(F)c(-c2cc(C(=O)NC3CC3)ccn2)c1 | -7.5
35 | O=C(C1COCCO1)N1CCN(CC(F)(F)F)c2ccccc21 (stereo not given) | 12.8
36 | Fc1ccc(C2(c3noc(CCN4CCCCO4)n3)CCOC2)cc1 (stereo not given) | 5.16
37 | CCCN(CCO)S(=O)(=O)c1ccc2[nH]c(=O)[nH]c2c1 | -3.64
38 | CNC(=O)Cc1ccc(NC(=O)NCc2ncc(C)s2)cc1 | -2.7
39 | Cc1nc(O)cc(CN2C[C@H](NC(=O)C3CCC3)[C@@H](C3CC3)C2)n1 | -2.67
40 | CC(C)NC(=O)c1nc(Cn2c(C(F)(F)F)nc3ccccc32)no1 | 6.13
41 | COCCc1noc(CN2CCN(c3ccc(OC)cc3)C(=O)C2C)n1 (stereo not given) | 4.12
42 | CN(C)c1nc(CNC(=O)Nc2cccc([S+](C)[O-])c2)cs1 (stereo not given) | 5.35
43 | CC(C)N(C(=O)Cn1cc(Cl)cn1)c1ccccc1 | -3.03
44 | CN(CC(O)C(F)(F)F)C(=O)Nc1cccc(Cn2cccn2)c1 (stereo not given) | -3.22
45 | O=C(C1CCCCN1Cc1nccn1CC(F)(F)F)N1CCCC1 (stereo not given) | -9.13
46 | NC(=O)CN(Cc1ncc(-c2ccccc2)o1)C1CCCC1 | -1.01
47 | O=C(NCc1ccc(Br)c(F)c1)Nc1cn[nH]c1 | -0.537
48 | Cc1cc(-c2cnc(N3CCSCC3)nc2C(C)C)on1 | 16
49 | CC(C)(C)OC(=O)N(CCNS(=O)(=O)N1CCOCC1)C1CC1 | 8.24
50 | CN(C)c1ccc(C(=O)N2CCC(c3cc4cnccc4[nH]3)CC2)cc1 | 20.5
51 | CC(C)c1nc(CN(C)S(=O)(=O)c2cccs2)cs1 | 4.38
52 | Cc1ccncc1CN1CCOCC1c1[nH]ncc1C (stereo not given) | 17
53 | CCc1c(C)nn2c(O)cc(C3CCN(C(=O)c4cnn(C)c4)C3)nc12 (stereo not given) | 5.68
54 | CN1CCN(CCNC(=O)c2sccc2C2CC2)CC1 | 3.89
55 | CN1CCN(CCOc2ccc(NC(=O)c3ccc[nH]3)cc2)CC1 | 6.53
